Hits are enriched below; roughly 9.3% of the tested compounds scored in any of these assays.
VACV Venus inh: qHTS for Stage-Specific Inhibitors of Vaccinia Orthopoxvirus: Venus Reporter Primary qHTS; Vaccinia virus Venus reporter expression, fluorescence; Potency, µM (series often up to 36.5 µM), usual class: inhibitors; 0.46% of 330,000 active; AID 720580, 2013; calls by dose curve; tested in A549 cells; further: nearly all actives have a fitted effect of over 30% in size
HCMV antiviral: qHTS Assay for inhibitors of the human cytomegalovirus (HCMV); HFF cells, HCMV-luciferase reporter, 72 h; active compounds read low; AID 1259415, 2018; 4.5% of 410,000 active; activity change, negative = inhibition, % at 57.5 µM; in the data active means activity change below about -60%; inconclusive means no clear call, values can overlap the other calls; inactive means above about -39%
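HFF cells seeded 16 h at 37C, treated with compounds, infected with luciferase-reporter HCMV at MOI 1 PFU/cell; luciferase read at 72 h post infection, normalized to buffer-only and Salinomycin controls.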
FMDV antiviral: High Throughput Screening for Foot and Mouth Disease Virus Antivirals; FMDV antiviral cell-based qHTS; Potency, µM (highest dose often 57.9 µM), actives largely listed as inhibitors; 1.2% of 410,000 active; calls by dose curve; tested in HEK293T cells; further: read-out not given here; nearly all actives have a fitted effect of over 45% in size
HCV inhibitor: qHTS Assay for Inhibitors of Hepatitis C Virus (HCV). Potency, µM (top dose mostly 41.8 µM), hits mostly inhibitors. 3.4% of 340,000 active. Huh7.5.1 HCVcc-Cre infection, luciferase reporter, 44 h. AID 651820, 2012
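Antiviral activity was scored by luciferase reporter output from cells infected with HCVcc-Cre (~0.5 moi) in presence of compound, 44 h infection period, cells seeded 1,000/well 4 h prior.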
VACV mCherry inh: qHTS for Stage-Specific Inhibitors of Vaccinia Orthopoxvirus: mCherry Reporter Primary qHTS; Vaccinia virus mCherry reporter infection, fluorescence; 0.63% of 310,000 active; AID 720579, 2013; Potency, µM (doses to about 36.5 µM), usual class: inhibitors; calls by dose curve; tested in A549 cells; further: nearly all actives have a fitted effect of over 35% in size
Sm TGR block: qHTS Assay for the Inhibitors of Schistosoma Mansoni Peroxiredoxins. purified TGR, DTNB reduction, TNB absorbance 405 nm. Potency, µM (titrated, usually from 114 µM), hits mostly inhibitors. 3% of 360,000 active. AID 485364, 2010; further: nearly all actives have a fitted effect of over 60% in size
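TGR 20 nM + NADPH 100 uM (dispensed conc.), cpd preinc 15 min RT; start with NADPH (500 uM addition) then DTNB (15 mM addition). Kinetic TNB absorbance, 405 nm filter. Four-parameter Hill fit across titration.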
Each line names hits and unclear results; the compound was inactive in the other large screens. Unless noted, the call rests on the fitted dose curve; in most records, active means well fitted curve in the direction sought with a large enough effect; inconclusive means small, poorly fitted or top-dose-only effect, or another doubt; inactive means no such curve, though single readings can be large; an effect the other way counts as inactive or inconclusive.

COC(=O)c1cc(CNC(=O)c2ccc3ccccc3n2)cc(NC(=O)c2cccc(OC)c2)c1	none (no result: HCMV antiviral, HCV inhibitor, Sm TGR block)
CCN(c1cc(C)cc(C)c1)S(=O)(=O)c1nnc(NC(=O)C(C)(C)C)s1	HCMV antiviral -67.2 (no result: VACV Venus inh, VACV mCherry inh)
CCCCNc1ccc(C(CC(N)=O)NC(=O)Cc2ccc(Br)cc2)cc1[N+](=O)[O-] (stereo not given)	none
c1ccc(-c2onc(-c3ccco3)c2-c2ccc3c(c2)OCO3)cc1	Sm TGR block 50µM
Cc1ccc(S(=O)(=O)ON2C(=O)c3cccc4cccc(c34)C2=O)cc1	none (no result: VACV Venus inh, VACV mCherry inh)
O=C(Nc1ccccc1F)c1cccc(C(=O)Nc2ccccc2F)c1	none
COc1cccc(C(=O)NCc2ccco2)c1	none (no result: VACV Venus inh, VACV mCherry inh)
COc1ccc(Nc2cc(C)nc3ccc(C)cc23)cc1	none (no result: HCV inhibitor, Sm TGR block)
COC(=O)C1=C(C)N(Cc2ccc(C(F)(F)F)cc2)C(=NCc2ccccc2)NC1c1cccc(Cl)c1 (stereo not given)	HCMV antiviral -100 (no result: VACV Venus inh, FMDV antiviral, HCV inhibitor, VACV mCherry inh, Sm TGR block)
Cn1c(Cl)cnc1C(O)(c1ccccc1)c1ccccc1	HCMV antiviral inconclusive (no result: VACV Venus inh, VACV mCherry inh)
COc1ccc(C(=O)CC(=O)C(=O)Nc2ccc([N+](=O)[O-])cc2C)cc1	FMDV antiviral inconclusive, HCV inhibitor inconclusive
Cc1cc(NC(=O)CSc2nnc(-c3ccccc3)n2C)no1	none
Fc1ccc(Nc2nc3nonc3nc2Nc2cccc(C(F)(F)F)c2)cc1	VACV Venus inh inconclusive, HCMV antiviral -101, FMDV antiviral inconclusive, VACV mCherry inh inconclusive (no result: HCV inhibitor)
Cc1ccccc1-n1nnnc1SCC(=O)Nc1ccc(N2CCN(C)CC2)cc1	none
CC(C)c1ccc(NC(=O)C2CCC(CNC(=O)[C@@H]3Cc4ccccc4CN3)CC2)cc1 (stereo not given in full)	HCV inhibitor 14µM
O=C(Nc1cccnc1)c1cn(-c2ccccc2)nc1-c1cccs1	HCV inhibitor inconclusive (no result: FMDV antiviral)
CCN1C(=O)c2ccccc2Sc2ccc(NC(=O)Nc3ccccc3OC)cc21	FMDV antiviral inconclusive, VACV mCherry inh inconclusive (no result: HCV inhibitor)
O=C(Cc1ccccc1)NC(Oc1ccccc1Cl)C(Cl)(Cl)Cl (stereo not given)	Sm TGR block 32µM
O=C(Cn1cnc2c(nnn2Cc2ccc(Cl)cc2)c1=O)c1ccccc1	HCMV antiviral -71
Cc1cc(C)cc(NC(=O)CSc2nc3c(oc4ccccc43)c(=O)n2-c2ccccc2F)c1	none (no result: HCV inhibitor)
Cc1cc(NC(=O)CCC(=O)N(Cc2ccco2)C(C(=O)NC2CCCC2)c2ccccc2)no1 (stereo not given)	none
COC(=O)C1=C(N)OC2=C(C(=O)CC(C)(C)C2)C1c1cccnc1 (stereo not given)	none
CC(C)(C)c1ccc(C(=O)N2CCNC(=O)C2CC(=O)Nc2ccc(F)cc2)cc1 (stereo not given)	FMDV antiviral inconclusive
COc1ccccc1CNC(=O)c1ccc(-c2nc(CS(=O)c3ccc(C)cc3)c(C)o2)cc1 (stereo not given)	FMDV antiviral inconclusive, Sm TGR block 12.6µM (no result: HCV inhibitor)
Cc1cc(NC(=O)CCC(=O)N(c2ccccc2)C(C(=O)NC2CCCC2)c2ccc(F)cc2)no1 (stereo not given)	none
N#C/C(=C/c1ccc(-c2cccc([N+](=O)[O-])c2)o1)C(=O)Nc1nc(-c2cccs2)cs1	none (no result: Sm TGR block)
Cc1ccc(C)c(C(Nc2ccccc2)c2ccc3ccc(C)nc3c2O)c1 (stereo not given)	VACV Venus inh inconclusive, VACV mCherry inh 7.9µM (no result: HCV inhibitor, Sm TGR block)
Cc1ccc(C(C(=O)NC2CCCCC2)N(C(=O)CCCC(=O)Nc2ccccn2)c2ccc3c(c2)OCCO3)cc1 (stereo not given)	HCMV antiviral -63 (no result: VACV Venus inh, VACV mCherry inh)
Cc1cc(C)cc(Nc2nc3c(S(=O)(=O)c4cccc(Cl)c4)nnn3c3ccsc23)c1	none (no result: HCV inhibitor)
COc1ccc(OC)c(Nc2ncnc3ccc(Br)cc23)c1	HCMV antiviral -63, HCV inhibitor inconclusive (no result: VACV Venus inh, VACV mCherry inh)
COC(=O)C1=C(O)/C(=C/c2ccc(OCC(=O)Nc3ccc(OC)cc3)cc2)N=C1C	none (no result: HCV inhibitor, Sm TGR block)
CCOC(=O)c1cc(-c2ccccc2)n(Cc2cc(CC)no2)n1	none
CCN(CC)C(=O)CSc1nnc(-c2ccccc2)o1	none (no result: FMDV antiviral)
O=C1C(=O)N(CCS(=O)(=O)c2ccccc2)c2ccccc21	none (no result: VACV Venus inh, VACV mCherry inh)
Cc1cc(C)cc(NC(=O)c2oc3ccc4c(c3c2C)C(=O)CC(C)(C)O4)c1	HCMV antiviral -105.3 (no result: HCV inhibitor)
Cc1ccc(NC(=O)C2CCN(S(=O)(=O)c3ccc4c(c3)NC(=O)C(C)S4)CC2)cc1Cl (stereo not given)	HCMV antiviral -99, FMDV antiviral inconclusive, HCV inhibitor inconclusive (no result: VACV Venus inh, VACV mCherry inh)
Cc1ccccc1N1CC(C(=O)N2CCc3ccccc32)CC1=O (stereo not given)	none
CC(C)OCCCNC(=O)c1c(N)n(Cc2cccs2)c2nc3ccccc3nc12	VACV Venus inh 28µM, HCMV antiviral -74, HCV inhibitor 10µM (no result: VACV mCherry inh)
O=C(CCNS(=O)(=O)c1ccc(Br)cc1)N1CCCCCCC1	none
CC(C)Oc1cccc(C(=O)C2CCCN(Cc3cnc(N4CCOCC4)s3)C2)c1 (stereo not given)	HCMV antiviral -72, FMDV antiviral inconclusive, HCV inhibitor inconclusive
Cc1c(Cl)cccc1NC(=O)Nc1cc(C(C)(C)C)on1	HCV inhibitor 10µM
Nc1ccc(-c2nc3ccc(N)cc3o2)cc1	none
O=C1CCC([N+](=O)[O-])C(c2cc3c(cc2Br)OCO3)N1 (stereo not given)	none
NC(=O)CCN1CCC(c2nc3ccccc3s2)CC1	none
Cc1cc(NC(=O)CCC(=O)N(Cc2ccco2)C(C(=O)NC2CCCC2)c2ccc(F)cc2)no1 (stereo not given)	HCMV antiviral -63.2
Cc1ccc(CNC(=O)C2CC3Cn4c(nc5ccccc54)C3N2C)o1 (stereo not given)	Sm TGR block 35µM
CCc1ccc(C(C(=O)NC2CCCC2)N(C(=O)/C=C/C(=O)Nc2cc(C)on2)c2ccccc2C)cc1 (stereo not given)	VACV Venus inh inconclusive, HCV inhibitor inconclusive, VACV mCherry inh inconclusive
O=C1N/C(=C/c2ccc(N3CCCC3)cc2)C(=O)N1c1ccccc1	none
Cc1ccc2nc(-c3cc(N)cc(N)c3)oc2c1	Sm TGR block 50µM
